Source: PubChem BioAssay (NCI)
Several values for one entry are separate records, joined by “and”; a condition that tells them apart may be missing. Identical values can stand only once. This is part of a sample that, as a whole, favours compounds with a hit. Of some 83,000 tested, about 20% had one in any assay.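 Values shown are percent growth following 48 h exposure of cells in 96-well plates to a single concentration of compound; below 10 was considered active.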 Activity calls are given as the source filed them.

Experiments:
Assay in all cases: NCI-60 one-dose screen, 48 h (100 = growth as untreated, 0 = no growth, -100 = all killed)
Conditions in all cases: 10 µM unless noted
[1] = test system: SR leukemia
[2] = test system: RPMI-8226 leukemia
[3] = test system: OVCAR-8 ovarian
[4] = test system: OVCAR-5 ovarian
[5] = test system: OVCAR-4 ovarian
[6] = test system: SK-OV-3 ovarian
[7] = test system: IGROV1 ovarian
[8] = test system: OVCAR-3 ovarian
[9] = test system: HS 578T breast
[10] = test system: NCI/ADR-RES ovarian
[11] = test system: T-47D breast
[12] = test system: BT-549 breast
[13] = test system: MDA-MB-435 melanoma
[14] = test system: MCF7 breast
[15] = test system: HCT-116 colon
[16] = test system: HCC-2998 colon
[17] = test system: KM12 colon
[18] = test system: SW-620 colon

Compound | growth [1] | growth [2] | growth [3] | growth [4] | growth [5] | growth [6] | growth [7] | growth [8] | growth [9] | growth [10] | growth [11] | growth [12] | growth [13] | growth [14] | growth [15] | growth [16] | growth [17] | growth [18]
O=C(O)c1cc(=O)[nH]c(=O)[nH]1 | 104% (inactive) | 98.2% (inactive) and 71.6% (inactive) | 102% (inactive) and 76.4% (inactive) | 101% (inactive) and -23.6% (active) | 107% (inactive) and 101% (inactive) | 104% (inactive) and 112% (inactive) | 103% (inactive) | 114% (inactive) and 112% (inactive) | 107% (inactive) and 94.8% (inactive) | 107% (inactive) and -33.1% (active) | 101% (inactive) and 105% (inactive) | 97.2% (inactive) | 96.7% (inactive) and 113% (inactive) | 98.7% (inactive) | 107% (inactive) | 99.3% (inactive) | 106% (inactive) and 99.6% (inactive) | –
C(=N\OCCc1ccccc1)/c1ccccn1 | 96.5% (inactive) and 84.3% (inactive) | 117% (inactive) and 98.3% (inactive) | 108% (inactive) and 103% (inactive) | 101% (inactive) and 102% (inactive) | 114% (inactive) and 113% (inactive) | 123% (inactive) | 111% (inactive) | 105% (inactive) and 104% (inactive) | 117% (inactive) and 105% (inactive) | 117% (inactive) and 104% (inactive) | 114% (inactive) | – | 109% (inactive) and 106% (inactive) | 92.9% (inactive) and 105% (inactive) | 112% (inactive) and 102% (inactive) | 105% (inactive) and 104% (inactive) | 113% (inactive) and 107% (inactive) | 110% (inactive) and 111% (inactive)
CC(C)(C(=O)c1cccnc1)c1cccnc1 | 84.7% (inactive) | 97% (inactive) and 92.1% (inactive) | 106% (inactive) and 104% (inactive) | 93.5% (inactive) and 94.5% (inactive) | 110% (inactive) and 118% (inactive) | 109% (inactive) and 115% (inactive) | 107% (inactive) and 103% (inactive) | 112% (inactive) and 118% (inactive) | 94.8% (inactive) and 110% (inactive) | 106% (inactive) and 67.8% (inactive) | 96.2% (inactive) and 111% (inactive) | – | 98.6% (inactive) and 122% (inactive) | 102% (inactive) and 93.8% (inactive) | – | 102% (inactive) | 101% (inactive) and 113% (inactive) | 105% (inactive) and 106% (inactive)
O=C1c2ccccc2C(c2ccccc2)C1c1ccccc1 (configuration not stated) | 86.3% (inactive) | 63.4% (inactive) | 103% (inactive) | 101% (inactive) | 86.1% (inactive) | 93.5% (inactive) | – | 105% (inactive) | 106% (inactive) | 94.8% (inactive) | 82.9% (inactive) | 131% (inactive) | 95.9% (inactive) | 69.3% (inactive) | 79.3% (inactive) | 95.4% (inactive) | 95.1% (inactive) | 90.1% (inactive)
CC(C)(C)OC(=O)CC1(O)CCCCC1 | 105% (inactive) | 107% (inactive) | 108% (inactive) | 115% (inactive) | 97.9% (inactive) | 105% (inactive) | – | 108% (inactive) | 102% (inactive) | 107% (inactive) | 99.8% (inactive) | 110% (inactive) | 102% (inactive) | 101% (inactive) | 102% (inactive) | 106% (inactive) | 107% (inactive) | 103% (inactive)
CCOC(=O)c1ccc(C(=N)N)cc1 | 103% (inactive) | 89.7% (inactive) | 105% (inactive) | 120% (inactive) | 107% (inactive) | 108% (inactive) | – | 102% (inactive) | 73.8% (inactive) | 100% (inactive) | 105% (inactive) | 119% (inactive) | 109% (inactive) | 95.3% (inactive) | 106% (inactive) | 103% (inactive) | 109% (inactive) | 102% (inactive)
CC1(C)CC(=O)NC1=O | 95.9% (inactive) | 108% (inactive) | 98.9% (inactive) | 94.8% (inactive) | 102% (inactive) | 104% (inactive) | – | 103% (inactive) | 112% (inactive) | 103% (inactive) | 91.5% (inactive) | – | 94.9% (inactive) | 93.6% (inactive) | 96.5% (inactive) | 102% (inactive) | 102% (inactive) | 107% (inactive)
